Measured values as given in ChEMBL document CHEMBL5308504, “Tm Shift (DSF) assay results for EUbOPEN Chemogenomics Library” (2023).
“And” between values parts separate entries of the source, which are not always exact repeats. Equal values may be shown once.

Biological target: T1, Transcription intermediary factor 1-alpha (Homo sapiens) (UniProt O15164)
T1 sequence (whole entry): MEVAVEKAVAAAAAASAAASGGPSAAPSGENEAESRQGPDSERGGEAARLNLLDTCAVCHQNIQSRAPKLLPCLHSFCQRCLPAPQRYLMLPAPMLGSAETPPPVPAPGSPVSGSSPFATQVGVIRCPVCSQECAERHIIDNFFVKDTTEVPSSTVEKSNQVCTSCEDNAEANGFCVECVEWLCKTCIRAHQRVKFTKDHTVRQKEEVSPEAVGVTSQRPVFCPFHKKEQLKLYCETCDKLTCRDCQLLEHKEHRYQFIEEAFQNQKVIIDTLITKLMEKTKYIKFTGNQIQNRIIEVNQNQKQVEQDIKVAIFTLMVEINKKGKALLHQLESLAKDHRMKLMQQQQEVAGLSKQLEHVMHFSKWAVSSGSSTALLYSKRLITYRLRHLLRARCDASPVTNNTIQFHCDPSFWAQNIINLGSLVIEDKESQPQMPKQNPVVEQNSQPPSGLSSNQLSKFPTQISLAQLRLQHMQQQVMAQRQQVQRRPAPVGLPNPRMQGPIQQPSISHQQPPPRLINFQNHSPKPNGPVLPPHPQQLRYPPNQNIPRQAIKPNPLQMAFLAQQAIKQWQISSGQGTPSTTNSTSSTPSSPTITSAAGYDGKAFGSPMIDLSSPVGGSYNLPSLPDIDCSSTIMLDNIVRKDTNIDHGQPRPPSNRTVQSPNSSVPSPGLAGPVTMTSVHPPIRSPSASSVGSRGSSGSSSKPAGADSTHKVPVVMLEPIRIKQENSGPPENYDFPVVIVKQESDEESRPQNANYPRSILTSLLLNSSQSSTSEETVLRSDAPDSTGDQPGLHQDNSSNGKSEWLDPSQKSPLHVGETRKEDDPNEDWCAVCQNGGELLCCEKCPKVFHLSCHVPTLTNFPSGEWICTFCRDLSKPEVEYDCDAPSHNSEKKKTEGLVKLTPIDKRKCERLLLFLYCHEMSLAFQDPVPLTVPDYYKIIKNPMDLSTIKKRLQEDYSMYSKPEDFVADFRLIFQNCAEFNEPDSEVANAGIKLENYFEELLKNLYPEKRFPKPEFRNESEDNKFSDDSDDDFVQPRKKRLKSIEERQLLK
Conditions: Compound concentration 20.0 uM, Protein concentration 2.0 uM, Result type QC Liability

SMILES	ΔTm
O=C(Nc1cccc(C(F)(F)F)c1)c1cccc(-n2cc(-c3ccco3)nn2)c1	-0.66 °C
CC(=O)Nc1ncc(CN2CCC[C@H](Cc3cc(C)nc(C)c3)C2)s1	-2.22 °C
CN(C(=O)c1cnn2cccnc12)c1cc2c(cc1N1CCOCC1)C(=O)N(C[C@@H](F)C(C)(C)O)C2	-2.51 °C
CC(C)c1nc2c(c3c1[C@H](c1ccc(C(F)(F)F)cc1)OC31CCOCC1)[C@H](O)CC(C)(C)C2	0.26 °C
N#CC[C@H](C1CCCC1)n1cc(-c2ncnc3[nH]ccc23)cn1	-1.72 °C
NC(=O)C1CCCc2c1[nH]c1ccc(Cl)cc21 (stereo unspecified)	-1.04 °C
CC(C)(O)[C@H](F)CN1Cc2cc(NC(=O)c3cnn4cccnc34)c(N3CCOCC3)cc2C1=O	-2.63 °C
Clc1ccccc1C(c1ccccc1)(c1ccccc1)n1ccnc1	-5.38 °C
COc1cc(-c2cc3ncccc3c(O[C@H](C)[C@H]3CNC(=O)C3)n2)cc(OC)c1OC	0.28 °C and -2.67 °C
COc1cc(O)c(C(CC(=O)N2C[C@H](C)C[C@H](C)C2)c2ccc3c(c2)OCO3)c(OC)c1 (stereo partly specified)	-3.38 °C
CC(C)c1cnc(NC(=O)Cc2ccccc2)s1	-1.45 °C
